Records with an inconclusive call do not appear. Where a call stands in place of a potency, no number is given. Calls of active or inactive are those of the source. Calls come from the whole dose curve; as a rule, active = well fitted inhibition curve with a large enough effect; inconclusive = small, poorly fitted or top-dose-only effect; inactive = flat fitted curve, though single readings scatter. Bridge positions count the residues as written; N and C are the ends. Square brackets hold non-standard residues; d marks the D form. Peptide text beside a SMILES is read from it. * marks the point of attachment. Ileψ(thiazoline)Cys = CC[C@H](C)[C@H](N)C1=N[C@H](C(=O)*)CS1; d(aIle) = CC[C@H](C)[C@@H](N)C(=O)O; dOrn = NCCC[C@@H](N)C(=O)O
These compounds were tested on CP238 (assay: qHTS profiling for inhibitors of Plasmodium falciparum proliferation (AID 504749; note: nearly all actives have a fitted effect of over 60% in size)). Details: P. falciparum in erythrocytes, SYBR Green DNA, 72 h; series mostly up to 12.8 µM.
Procedure, shortened: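 Three-day growth assay of blood-stage parasites in erythrocytes (0.3% parasitemia, 2.5% hematocrit) at 37 C, 5% CO2, quantified by SYBR Green DNA staining after overnight detergent lysis.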
Potency is the fitted concentration of half-maximal effect.

| Compound | Potency |
| --- | --- |
| C[C@@H]1C[C@H]2[C@@H]3C[C@H](F)C4=CC(=O)C=C[C@@]4(C)[C@]3(F)[C@H](O)C[C@]2(C)[C@@]1(O)C(=O)CO | inactive |
| C[C@H](O)Cn1cnc2c1c(=O)n(C)c(=O)n2C | inactive |
| CCCCC[C@H](O)/C=C\[C@@H]1[C@H](O)CC(=O)[C@@H]1CCCCCCC(=O)O | inactive |
| CC(=C(CCOP(=O)(O)O)SC(=O)c1ccccc1)N(C=O)Cc1cnc(C)nc1N | inactive |
| NC[C@@H]1O[C@@H](O[C@H]2[C@H](O)[C@H](O[C@@H]3O[C@H](CO)[C@@H](O)[C@H](N)[C@@H]3O)[C@@H](N)C[C@H]2N)[C@H](N)C[C@@H]1O | inactive |
| CCc1c(C)[nH]c2c1C(=O)[C@H](CN1CCOCC1)CC2 | inactive |
| C=C1c2c(Cl)ccc(O)c2C(O)=C2C(=O)[C@@]3(O)C(O)=C(C(N)=O)C(=O)[C@@H](N(C)C)[C@@H]3[C@@H](O)[C@H]12 | inactive |
| CC[C@H](C)[C@H](N)C1=N[C@H](C(=O)N[C@@H](CC(C)C)C(=O)N[C@@H](CCC(=O)O)C(=O)N[C@@H](C(=O)N[C@H]2CCCCNC(=O)[C@@H](CC(N)=O)NC(=O)[C@@H](CC(=O)O)NC(=O)[C@@H](Cc3cnc[nH]3)NC(=O)[C@@H](Cc3ccccc3)NC(=O)[C@@H]([C@@H](C)CC)NC(=O)[C@@H](CCCN)NC2=O)[C@@H](C)CC)CS1 ({Ileψ(thiazoline)Cys}-LE[d(aIle)]K[dOrn][d(aIle)][dF][dH][dD][dN]; lactam 4-C) | inactive |
| O=C(N/N=C\c1ccc([N+](=O)[O-])o1)c1ccc(O)cc1 | 3.16 µM (active) |
